In the library only some 4.1% were active in any assay of this set; here they are far more common.
hgDAF12 agonist – activates the H. glycines DAF-12 receptor ligand-binding domain | HEK293 GAL4-hgDAF12 UAS-luciferase reporter, agonist luminescence; normalized to butyrate control | activation, % at 6.8 µM | 1.8% of 370,000 active;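 active = activation above a cutoff set at the mean of all screened compounds plus 3 SD, cut at about 10% in these data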
DAX1 inh-1 – inhibitors of DAX1 repression of SF-1 activated StAR promoter; HEK293T StAR-luciferase reporter, SF-1/DAX-1 repression relief; inhibition, % at 6.8 µM; 1.1% of 370,000 active; AID 652010;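 active = inhibition above the mean over all tested compounds plus 3 SD, cut at about 3.6% in these data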;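 note: higher inhibition means more luminescence from relief of DAX-1 repression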
ssDAF-12 act – activates DAF-12 receptor from parasite S. stercoralis. 1% of 370,000 active. HEK293 ssDAF-12/GRIP1 lit1-tk-luc reporter, luminescence; % of 3 µM dafachronic acid response. AID 652126. activation, % at 6.8 µM;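 active = activation above the mean over all tested compounds plus 3 SD, cut at about 0.9% in these data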
DAX1 inh-2 – inhibits human nuclear receptor DAX1. P51843. HEK293 Gal4-DAX1 luciferase reporter, luminescence. inhibition, % at 6.75 µM. 0.99% of 340,000 active;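 active = inhibition above the mean over all tested compounds plus 3 SD, cut at about 4.2% in these data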;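 note: inhibition shows as a rise in luminescence from relieved DAX1 repression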
Target sequence (P51843 207-470 limits assumed): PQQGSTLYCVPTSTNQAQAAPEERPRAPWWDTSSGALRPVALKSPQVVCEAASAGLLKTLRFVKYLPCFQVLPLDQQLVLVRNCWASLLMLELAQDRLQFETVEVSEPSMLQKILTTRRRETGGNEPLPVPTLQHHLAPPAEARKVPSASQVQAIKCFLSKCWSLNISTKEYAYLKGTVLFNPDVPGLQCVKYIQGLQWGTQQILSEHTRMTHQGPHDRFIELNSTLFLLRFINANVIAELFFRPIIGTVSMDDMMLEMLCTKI
hcDAF-12 act – activates DAF-12 receptor from parasite H. contortus. activation, % at 6.8 µM. AID 652067. 1.4% of 370,000 active. HEK293 hcDAF-12 lit1-tk-luc reporter, luminescence; 0% DMSO, 100% Δ7-dafachronic acid;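 active = activation above the mean of all tested compounds plus 3 SD, cut at about 5.5% in these data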
Each line names hits and unclear results; the compound was inactive in the other large screens.

CCCN1CCc2c(sc(NC(=S)NC(=O)c3ccccc3)c2C#N)C1	DAX1 inh-2 4.8
S=C(Nc1ccc(Cl)cc1)OC1CCC12CCC(c1ccccc1)CC2 (stereo unspecified)	none (no result: DAX1 inh-2)
COC(=O)[C@]12C[C@H](CC(=O)NCCCN3CCCC3=O)C(=O)N(Cc3ccccc3)C1=C[C@H](C1CCCC1)O[C@@H]2C	none (no result: DAX1 inh-2)
CCOC(=O)c1ccc(NC(=O)NC2=NCCS2)cc1	hgDAF12 agonist 11
O=C(Nc1ccccc1)OC1CC2CC1C1CCCC21 (stereo unspecified)	hgDAF12 agonist 12
Nc1c(C(=O)c2ccc(Cl)cc2)oc2ccccc12	hgDAF12 agonist 12, ssDAF-12 act 1.8
O=S1(=O)c2ccc(Br)cc2OC[C@H](Cc2ccccc2)N1Cc1cn(Cc2ccc(C(F)(F)F)cc2)nn1	none (no result: DAX1 inh-2)
Cc1nn(C)c(C)c1NC(=O)CCl	ssDAF-12 act 1.2
C#CCN(Cc1cccc(F)c1)C(=O)c1nnc2c3ccccc3n(S(=O)(=O)c3ccc(C)cc3)c2n1	none (no result: DAX1 inh-2)
Cc1ccc(NC(=O)OC2CC3CC2[C@H]2CCCCN2C3)cc1 (stereo partly specified)	hgDAF12 agonist 11 (no result: DAX1 inh-2)
COCCN1C(=O)C2=C(C1=O)C1N(C)c3ccccc3[C@@]13C[C@@H](CO)N(C(=O)CCC(=O)OC)C3=N2 (stereo partly specified)	none (no result: DAX1 inh-2)
COc1ccc(C(C(=O)NCc2ccccc2)N(Cc2cccnc2)C(=O)c2snc(C(N)=O)c2N)cc1OC (stereo unspecified)	DAX1 inh-2 4.3
CN(C)S(=O)(=O)c1cccc(C(=O)N/N=C\c2ccccc2)c1	none (no result: DAX1 inh-2)
Cc1cccc(NC(=O)CN2C(=O)N/C(=C/c3cc(C)n(-c4cccnc4)c3C)C2=O)c1	DAX1 inh-2 6.6
CCOc1ccc2[nH]c3c(NCCN(CC)CC)ncnc3c2c1	none
CC(C)(C)N(NC(=O)Nc1ccccc1)C(=O)c1ccccc1Cl	DAX1 inh-2 6.3
Cc1cc(C(=O)CN2C(=O)NC3(CCCCC3)C2=O)c(C)n1Cc1ccco1	hgDAF12 agonist 11, DAX1 inh-1 4.0, ssDAF-12 act 2.6, DAX1 inh-2 7.1
CSc1ccccc1OCc1cc(C(=O)N2CCN(C)C(c3ccccc3)C2)no1 (stereo unspecified)	none
COc1ccccc1C(=O)N1CCN(C(=O)[C@H](CCc2ccccc2)NC(=O)[C@H]2O[C@@H](n3cnc4c(N)ncnc43)[C@H](O)[C@@H]2O)CC1	none (no result: DAX1 inh-2)
Cc1cc(NC(=O)Cc2ccccc2)no1	none
O=C(NCCc1ccccc1)c1ccc2c(c1)OCCO2	none
O=C1C(Cl)=C(N2CCOCC2)C(=O)N1CCc1ccccc1	hgDAF12 agonist 10.7
C[C@@H]1CN([C@H](C)CO)C(=O)c2cc(NC(=O)Cc3cn(C)c4ccccc34)ccc2O[C@H]1CN(C)C(=O)Nc1ccc2c(c1)OCO2	hcDAF-12 act 6.2
COc1ccc(OCc2cc(C(=O)N(C)Cc3cc(C)no3)no2)c(Cl)c1	hgDAF12 agonist 11.9
Cc1ccc(/C=N/Nc2nc3ccccc3[nH]2)s1	hcDAF-12 act 6.1
O=C(NCCc1c[nH]c2ccccc12)OCc1cn(-c2ccc(F)cc2F)nn1	none (no result: DAX1 inh-2)
COc1cc(-c2nnc(SCC(=O)N3C(C)CCCC3C)o2)cc(OC)c1OC (stereo unspecified)	none (no result: DAX1 inh-2)
COC(=O)[C@]12C[C@H](CC(=O)NCc3cccs3)C(=O)N(Cc3cccc4ccccc34)C1=C[C@H](C1CCCC1)O[C@@H]2C	none (no result: DAX1 inh-2)
CCc1cc2c(=O)c(-c3nc4ccccc4[nH]3)coc2c(CN2CCCCC2)c1O	none
O=C(O)c1cccc(COc2ccccc2Cl)c1	DAX1 inh-1 4.5
Cc1cccc(Nc2nnc(SCC(=O)Nc3ccccc3[N+](=O)[O-])s2)c1	DAX1 inh-2 4.4
O=C(N[C@@H]1C[C@@H]2O[C@@H](CO)CC[C@@H]2O[C@@H]1CCc1ccc(-c2cccnc2)cc1)c1cccc(F)c1	none (no result: DAX1 inh-2)
O=C(COc1cccc(Cl)c1Cl)Nc1ccc2c(c1)CCC2	none
CC(CCOC1=NS(=O)(=O)c2ccccc21)NC(=O)C(=O)Nc1ccccc1 (stereo unspecified)	none
CN(C)c1ccc(C(=O)OCC(=O)N2CCCCCC2)cc1	none
CC(C)C[C@@H]1COc2cc(Br)ccc2S(=O)(=O)N1Cc1cn(Cc2ccc(Cl)cc2)nn1	none (no result: DAX1 inh-2)
CC(C)C[C@H]1CNC(=S)N1CC1CCN(CCC2CCCC2)CC1	none
CCCCOc1ccc(C2CCC(C(C)=O)C(C)C2)cc1 (stereo unspecified)	DAX1 inh-2 4.7
O=C(Nc1ccc(Cl)cc1)c1ccc(OCC2CCCO2)cc1 (stereo unspecified)	hgDAF12 agonist 13
COc1ccc(OCc2cc(C(=O)NC(C)c3nc(C)cs3)no2)c(Cl)c1 (stereo unspecified)	hgDAF12 agonist 11.9
Cc1ccc(-c2nc3c(C)cc(Br)cn3c2Cc2ccsc2)cc1	hgDAF12 agonist 11 (no result: DAX1 inh-2)
Cc1nc(Cl)sc1C(=O)Nc1ccc(C(C)(C)C)cc1	DAX1 inh-2 5.2
C#CCNC(=O)C[C@H]1C[C@@]2(C(=O)OC)C(=C[C@H](C(C)(C)C)O[C@@H]2C)N(CCC2=CCCCC2)C1=O	none (no result: DAX1 inh-2)
Cc1ccc(C2=NN(CC(=O)NCc3cccs3)C(=O)CC2)cc1	DAX1 inh-2 5.4
CC(=O)c1cnc2cc(-c3ccc(Cl)cc3)nn2c1C	none
CCOC(=O)CC[C@H](NC(=O)[C@@H]1CC=C[C@@H]2CCN(Cc3ccc(Cl)cc3)C(=O)[C@@H]21)C(=O)OCC	none (no result: DAX1 inh-1, DAX1 inh-2)

Source: PubChem (The Scripps Research Institute Molecular Screening Center)
